Screening results from PubChem BioAssay.
A selection: hits, their analogues and other compounds. The true share with any hit is near 0.92%.
LAP4-GFP MLPCN = yeast TOR pathway LAP4-GFP modulation | S. cerevisiae LAP4-GFP multiplex, flow cytometry GFP, 3 h; median GFP as percent of DMSO wells | GFP response vs DMSO, % at 10 µM | 320,000 tested, 0.34% active;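 active means GFP response vs DMSO above a set limit, about the screen mean plus 3 SD, cut at about 150% in these data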
AGP1 TOR yeast = modulators of TOR pathway AGP1-GFP in S. cerevisiae; S. cerevisiae AGP1-GFP multiplex flow cytometry, 3 h; GFP as percent of DMSO wells; 320,000 tested, 0.02% active; GFP response vs DMSO, % at 10 µM;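 active means GFP response relative to DMSO above a set limit, near screen average plus 3 SD, cut at about 150% in these data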;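 further: median GFP channel fluorescence of the gated AGP1 strain per well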
CIT2 TOR yeast = yeast TOR pathway CIT2-GFP modulation; AID 2029; S. cerevisiae CIT2-GFP strain, flow cytometry, 3 h; 100 means same as DMSO wells; GFP response vs DMSO, % at 10 µM; 320,000 tested, 0.065% active;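 active means GFP response relative to DMSO above a set limit, near the screen mean plus 3 SD, cut at about 150% in these data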;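 further: ratio of well median GFP fluorescence to mean of DMSO wells on the plate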
MEP2 TOR yeast = yeast TOR pathway MEP2-GFP modulation | S. cerevisiae MEP2-GFP strain, flow cytometry GFP, 3 h; 100% = DMSO control level | GFP response vs DMSO, % at 10 µM | 330,000 tested, 0.51% active;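 active means GFP response versus DMSO above a set limit, roughly screen mean plus 3 SD, cut at about 180% in these data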;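 further: median GFP fluorescence of the barcode-gated MEP2-GFP cells per well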
RPL19A TOR yeast = alters RPL19A-GFP fluorescence in TOR pathway yeast screen; 330,000 tested, 0.3% active; percent response vs DMSO, % at 10 µM; S. cerevisiae RPL19A-GFP strain, flow cytometry, 3 h; active compounds read low;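 active means percent response vs DMSO below 50%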;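 further: median channel GFP fluorescence of the barcoded RPL19A-GFP strain; lower means less RPL19A-GFP as with rapamycin TOR inhibition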
LAP4-GFP pick2 = yeast LAP4-GFP modulation, second cherry pick | shares compounds with LAP4-GFP MLPCN | S. cerevisiae LAP4-GFP strain, flow cytometry GFP, 3 h | GFP response vs DMSO, % at 10 µM | 590 tested, 20% active | AID 2621;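 active means GFP signal as percent of the solvent control above about 150%, meaning raised reporter expression, limit read from the data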
MEP2 cherry2 = reconfirmed MEP2-GFP TOR pathway modulator in yeast. shares compounds with LAP4-GFP MLPCN. S. cerevisiae MEP2-GFP strain, flow cytometry GFP, 3 h. GFP response vs DMSO, % at 10 µM. 590 tested, 10% active. AID 2622;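 active means GFP signal above 150% of the solvent control wells, that is a rise of more than half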;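 further: median channel GFP fluorescence of all gated yeast cells per well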
RPL19A-GFP pick2 = reconfirmed modulator of RPL19A-GFP TOR reporter in yeast; S. cerevisiae RPL19A-GFP strain, flow cytometry GFP, 3 h; active compounds read low; 100% means same as DMSO wells; 590 tested, 3% active; GFP response vs DMSO, % at 10 µM; shares compounds with LAP4-GFP MLPCN;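 active means under 65% GFP response relative to DMSO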;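 further: median GFP channel fluorescence per well over the all cells gate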
CIT2 GFP CP2 = reconfirmed modulator of CIT2-GFP TOR reporter in yeast. GFP response vs DMSO, % at 10 µM. S. cerevisiae CIT2-GFP strain, flow cytometry GFP, 3 h; DMSO control wells read 100%. shares compounds with LAP4-GFP MLPCN. 590 tested, 8% active;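 active means GFP response vs DMSO above about 150%, limit read from the data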;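 further: median green fluorescence per well over all gated yeast cells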
AGP1-GFP pick2 = yeast AGP1-GFP TOR reporter modulation, second cherry pick; AID 2643; 590 tested, under 10 active; shares compounds with LAP4-GFP MLPCN; percent response vs DMSO, % at 10 µM; S. cerevisiae AGP1-GFP strain, flow cytometry GFP, 3 h;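 active means over 150 percent of DMSO response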;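 further: median GFP channel fluorescence over all cells without mother daughter split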
Yeast autofluor = counter-screen for compound autofluorescence in yeast s288c cells; shares compounds with LAP4-GFP MLPCN; S. cerevisiae s288c, 520 nm autofluorescence, flow cytometry, 3 h; active compounds read high; zero means same as solvent-only cells; fluorescence change (kMESF span) at 33 µM; 610 tested, under 10 active; AID 2757;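 active means fluorescence span over the dose series, or activity score, above about 33, limit read from the data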
TORC1 bypass = compounds blocking wildtype yeast growth but not TORC1 bypass cells; shares compounds with LAP4-GFP MLPCN; S. cerevisiae BY4741 spot growth rating, 48-72 h; active compounds read low; growth rating (0-3) at 30 µM; 120 tested, under 10 active; AID 504456;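 active means growth rating at most 1 for wild type yeast while the TORC1 bypass strain still grows fully, rated 3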
Large screens that a line does not name were inactive (follow-up assays come after a bar, where shown).

CCC(=O)Nc1cccc(NC(=O)c2ccccc2Br)c1	none
CCOC(=O)c1ccc(S(=O)(=O)N2CCC(C(=O)NCC3CCCCC3)CC2)cc1	none
Cc1cc(C)c(C)c(S(=O)(=O)ON2C(=O)c3ccccc3C2=O)c1C	LAP4-GFP MLPCN 248 | Yeast autofluor inactive
COc1cc(C(=O)NCc2nnc(SCC(=O)Nc3nccs3)o2)cc(OC)c1OC	none | LAP4-GFP pick2 inactive | MEP2 cherry2 inactive | RPL19A-GFP pick2 inactive | CIT2 GFP CP2 inactive | AGP1-GFP pick2 inactive
C[C@@]12C(=O)OC(=O)[C@]1(C)C1CCC2O1	LAP4-GFP MLPCN 189 | LAP4-GFP pick2 213 | MEP2 cherry2 inactive | RPL19A-GFP pick2 inactive | CIT2 GFP CP2 inactive | AGP1-GFP pick2 inactive | Yeast autofluor inactive
CC(C)C(=O)NC(c1cccs1)c1cc([N+](=O)[O-])c2cccnc2c1O (stereo unspecified)	LAP4-GFP MLPCN 153 | Yeast autofluor inactive
O=C(OCC(=O)N1CCN(C(=O)c2ccco2)CC1)c1cn(-c2ccccc2)nc1-c1ccccc1	none
Cc1nn2c(NCc3ccccn3)c3c(nc2c1-c1ccccc1)CCC3	LAP4-GFP MLPCN 152 | Yeast autofluor inactive
CCCCc1ccc(NC(=S)N2CCCC2)cc1	none
COc1ccccc1N=Nc1ccc(O)c2ncccc12	LAP4-GFP MLPCN 249 | Yeast autofluor inactive
COc1cccc(N=Cc2nc(-c3ccccc3)oc2OC(C)=O)c1	none (no result: LAP4-GFP MLPCN, AGP1 TOR yeast, CIT2 TOR yeast) | Yeast autofluor inactive
CC(C)CCN1C(=O)c2ccc(C(=O)NCc3ccccn3)cc2C1=O	LAP4-GFP MLPCN 164 | LAP4-GFP pick2 inactive | MEP2 cherry2 inactive | RPL19A-GFP pick2 inactive | CIT2 GFP CP2 inactive | AGP1-GFP pick2 inactive
O=C(CSc1ccc(-c2ccccn2)nn1)Nc1ccc(F)cc1F	CIT2 TOR yeast 161 | LAP4-GFP pick2 inactive | MEP2 cherry2 inactive | RPL19A-GFP pick2 inactive | CIT2 GFP CP2 inactive | AGP1-GFP pick2 inactive
COCCNC(=O)c1c(N)n(-c2ccccc2)c2nc3ccccc3nc12	none
O=C(NCC1CCCO1)C1CCCN(S(=O)(=O)c2ccc(Br)cc2)C1 (stereo unspecified)	none
Cc1cnc(NC(=O)CCCNC(=O)c2ccc(Cl)cc2)s1	none
c1ccc(-c2csc(Nc3cccnc3)n2)nc1	none | LAP4-GFP pick2 inactive | MEP2 cherry2 inactive | RPL19A-GFP pick2 inactive | CIT2 GFP CP2 inactive | AGP1-GFP pick2 inactive | Yeast autofluor inactive
CCCCOc1ccc(C(=O)NCCOc2cccc(OC)c2)cc1	none
COc1ccccc1N1C(=O)c2cccc3c(C(=O)O)ccc(c23)C1=O	none | Yeast autofluor inactive
CCc1ccccc1NC(=O)CN1CCN(CC(=O)NCc2ccc(Cl)cc2)CC1	none
